Experimental data as given in PubChem BioAssay (NCATS).
Results filed as inconclusive are left out. Calls of active or inactive are those of the source. Unless noted, the call rests on the fitted dose curve.

Legend:
[1] = target: Glucocorticoid receptor (Homo sapiens) (UniProt P04150); test: qHTS assay for small molecule agonists of glucocorticoid receptor signaling (AID 588532; active means well fitted curve in the direction sought with a large enough effect in the signal ratio, with a control signal flat; the % refers to the signal ratio;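 further: 100% = dexamethasone at 0.1 µM and 0% = DMSO only wells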); details: HeLa MMTV-bla, beta-lactamase ratio, agonist, 18 h; activation: stronger effect = higher value, percent of dexamethasone control, DMSO zero
Summary of the method: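 Titration series, up to 92 uM, applied to GRE-bla HeLa cells for 18 h at 37 C. Detection by CCF4 FRET substrate after 2 h at RT.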

[2] = qHTS assay for small molecule antagonists of peroxisome proliferator-activated receptor delta signaling (AID 588535; active means well fitted inhibition curve with a large enough effect in the signal ratio, with a control signal flat, not every such curve was filed as active; the % refers to the signal ratio;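 on max response: cells co-treated with a PPAR-delta agonist as stimulator during compound exposure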); details: HEK293T PPARd-UAS-bla, beta-lactamase FRET ratio, 18 h; 460 nm channel
Summary of the method: (§1)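 GeneBLAzer PPAR-delta-UAS-bla HEK293T cells in medium with 2% charcoal/dextran FBS were preincubated 5 hrs at 37 C, then given compounds, incubated 18 hrs at 37 C, and read by CCF4 beta-lactamase fluorescence; IC50 from Hill fits.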

[3] = target: Peroxisome proliferator-activated receptor delta (Homo sapiens) (UniProt Q03181); test: as above
Summary of the method: as §1

[4] = target: Peroxisome proliferator-activated receptor gamma (Homo sapiens) (UniProt P37231); test: qHTS assay for small molecule agonists of peroxisome proliferator-activated receptor gamma signaling (AID 588536; active means well fitted curve in the direction sought with a large enough effect in the signal ratio, with a control signal flat, not every such curve was filed as active; the % refers to the signal ratio;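 further: 0% = DMSO basal wells and 100% = rosiglitazone at 2 µM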)
Summary of the method: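 Ratiometric blue/green fluorescence (405 nm excitation; 460 and 530 nm emission) from CCF4-loaded HEK293 reporter cells serves as signal. Exposure to test compounds lasts 16 h at 37 C in medium containing 1% charcoal/dextran-treated serum.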

[5] = target: Peroxisome proliferator-activated receptor gamma (Homo sapiens) (UniProt P37231); test: qHTS assay for small molecule antagonists of peroxisome proliferator-activated receptor gamma signaling (AID 588537; active means well fitted inhibition curve with a large enough effect in the signal ratio, with a control signal flat, not every such curve was filed as active; the % refers to the signal ratio;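 further: reporter cells co-stimulated with 50 nM rosiglitazone agonist during compound treatment; % of control where 0% means no effect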)
Summary of the method: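 PPAR-gamma-UAS-bla HEK293 cells (3000/well, 1% charcoal/dextran-stripped FBS) were preincubated 6-6.5 h at 37 C, given titrated compounds, then stimulated with 50 nM rosiglitazone for 16 h. Beta-lactamase activity was read with CCF4 dye; IC50 came from Hill fits.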

[6] = target: Vitamin D3 receptor (Homo sapiens) (UniProt P11473); test: qHTS assay for small molecule antagonists of vitamin D receptor signaling (AID 588541);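 further: receptor activated by calcitriol during compound treatment; series mostly up to about 77 µM; on the % scale 0 is the no-effect control and ±100 the full control effect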
Summary of the method: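 VDR-UAS-bla HEK293T cells (2000/well, 2% charcoal-stripped FBS) were treated with titrated compounds plus 1-alpha,25-dihydroxyvitamin D3 (50 nM or 3 nM final) for 16 h at 37 C. CCF4 beta-lactamase fluorescence was read; Hill fits gave IC50.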

[7] = target: Vitamin D3 receptor (Homo sapiens) (UniProt P11473); test: qHTS assay for small molecule agonists of vitamin D receptor signaling (AID 588543);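 further: 0% = DMSO basal and 100% = reference agonist control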
Summary of the method: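 VDR-UAS-bla HEK293T cells, 2000/well, 2% charcoal-stripped FBS; compound titration 16 h at 37 C; CCF4 beta-lactamase ratio read. Normalized to 50 nM 1-alpha,25-dihydroxyvitamin D3 (100%) and DMSO; Hill fit gives EC50, efficacy.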

[8] = qHTS assay for small molecule agonists of retinoid X receptor alpha signaling (AID 588544); details: HEK293T RXRa-UAS-bla, beta-lactamase reporter, 18 h; 530 nm emission;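 on activation: 0% = DMSO basal wells and 100% = reference agonist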
[9] = target: Retinoic acid receptor RXR-alpha (Homo sapiens) (UniProt P19793); test: as above
[10] = target: Thyroid hormone receptor beta (Homo sapiens) (UniProt P10828); test: qHTS assay for small molecule agonists of thyroid hormone receptor beta signaling (AID 588545);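 further: 0% = DMSO only and 100% = 10 nM T3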
Summary of the method: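 Efficacy and EC50 values derive from Hill fits of qHTS titration data, normalized to 10 nM T3 and DMSO-only wells. HEK 293 reporter cells were stimulated for 18 hrs at 37 C, with beta-lactamase activity measured by CCF4 fluorescence.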

[11] = target: Thyroid hormone receptor beta (Homo sapiens) (UniProt P10828); test: qHTS assay for small molecule antagonists of thyroid hormone receptor beta signaling (AID 588547; active means well fitted inhibition curve with a large enough effect in the signal ratio, with a control signal flat, not every such curve was filed as active; the % refers to the signal ratio;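 further: cells stimulated with 0.4 nM T3 agonist during compound exposure; series mostly up to about 77 µM; on the % scale 0 is the no-effect control and ±100 the full control effect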); details: TR-UAS-bla HEK293, beta-lactamase ratio, antagonist mode, 18 h
Summary of the method: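 TR-UAS-bla GripTite HEK293 cells in 2% charcoal/dextran FBS medium were preincubated 4 h at 37 C, given compound (0.59 nM to 92 uM) plus 0.4 nM T3 (final) for 18 h, then CCF4 for 2 h at RT; Hill fit gave IC50.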

[12] = qHTS assay for environmental chemicals that activate the Aryl hydrocarbon Receptor (AhR) signaling pathway (AID 651777; active means well fitted curve in the direction sought with a large enough effect; an effect the other way counts as inactive or inconclusive; further: nearly all actives have a fitted effect of over 15% in size; further: potency means the concentration at half of the fitted maximal effect; on activation: % of control where 0% means no effect); details: 1A2-DRE human hepatoma cells, luciferase, 24 h; activation: stronger effect = higher value
Summary of the method: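 Human hepatoma 1A2-DRE cells, stably carrying a dioxin response element and CYP1A2 promoter driving luciferase, were exposed to compounds for 24 hr at 37 C and 5% CO2. Luciferase signal was then read after 30 min One-Glo at room temperature.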

[13] = qHTS assay for small molecule agonists of the antioxidant response element (ARE) signaling pathway measured by Nrf2-dependant transcriptional activity (AID 720636; active means well fitted curve in the direction sought with a large enough effect in the repeat runs; an effect the other way counts as inactive or inconclusive; further: % of control where 0% means no effect)
Summary of the method: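 ARE-luc HepG2 cells carrying an Nrf2-responsive luciferase reporter were plated in medium with 1% dialyzed FBS, left 6 hr at 37 C to attach, then exposed to compound for 16 hr. Luciferase luminescence was read after ONE-Glo addition.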

[14] = qHTS assay for small molecule agonists of the antioxidant response element (ARE) signaling pathway measured by Nrf2-dependant transcriptional activity - cell viability counter screen (AID 720653; active means well fitted curve in the direction sought with a large enough effect in the repeat runs; an effect the other way counts as inactive or inconclusive; further: on the % scale 0 is the no-effect control and ±100 the full control effect); details: ARE-bla HepG2 viability, CellTiter-Glo ATP luminescence, 16 h; max response: stronger effect = lower value
Summary of the method: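 ARE-bla HepG2 cells (2,000/well) rested 5 hrs at 37C/5% CO2, then exposed to compounds in DMSO for 16 hrs. Viability was read in the same wells as intracellular ATP by luminescence, 30 min at room temperature after reagent addition.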

[15] = qHTS assay for cell viability of HEK293 cells (AID 743288; active means well fitted curve in the direction sought with a large enough effect; an effect the other way counts as inactive or inconclusive; further: on the % scale 0 is the no-effect control and ±100 the full control effect; nearly all actives have a fitted effect of over 50% in size); details: ATP luminescence (CellTiter-Glo), 18 h; max response: stronger effect = lower value
Summary of the method: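 Parental HEK293 cells, 2,000 per well, preincubated at least 5 h at 37 C, then exposed to compounds in DMSO for 18 h at 37 C. Viability by CellTiter-Glo ATP luminescence after 30 min at room temperature.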

[16] = target: Nuclear receptor subfamily 1 group I member 2 (Rattus norvegicus) (UniProt Q9R1A7); test: qHTS assay for small molecule activators of the rat pregnane X receptor (rPXR) signaling pathway (AID 651751; call rule not given here; further: 0% is about no effect); details: rPXR reporter cells, luciferase (One-Glo), 24 h
[17] = qHTS assay for small molecule activators of the human pregnane X receptor (PXR) signaling pathway (AID 720659; call rule not given here; further: 0% is about no effect)
[18] = target: Peroxisome proliferator-activated receptor alpha (Homo sapiens) (UniProt Q07869); test: qHTS assay for small molecule agonists of the peroxisome proliferator-activated receptor alpha (PPARalpha) signaling pathway (AID 651778; active means well fitted curve in the direction sought with a large enough effect; an effect the other way counts as inactive or inconclusive; further: % of control where 0% means no effect); details: PathHunter PPARalpha complementation, chemiluminescence, 6 h; max response: stronger effect = higher value
Summary of the method: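 Cells plated at 2,000/well and held overnight at 37 C, 5% CO2, then compound added by pin tool for 6 hr; after PathHunter detection reagent and 60 min at room temperature, chemiluminescence from enzyme complementation was read.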

[19] = qHTS assay for cell viability of the p53RE-bla HCT-116 cell line (AID 743292; active means well fitted curve in the direction sought with a large enough effect; an effect the other way counts as inactive or inconclusive; further: nearly all actives have a fitted effect of over 55% in size; further: potency means the concentration at half of the fitted maximal effect)
Summary of the method: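 CellSensor p53RE-bla HCT-116 cells, 4,000/well, preincubated 5 h at 37 C, then exposed to compounds in DMSO for 16 h at 37 C. Viability read as CellTiter-Glo luminescence (intracellular ATP) after 30 min at room temperature.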

[20] = target: Peroxisome proliferator-activated receptor delta (Homo sapiens) (UniProt Q03181); test: qHTS assay for small molecule agonists of peroxisome proliferator-activated receptor delta signaling (AID 588534);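 further: 0% = DMSO basal wells and 100% = positive control agonist at 10 µM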
Summary of the method: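 Reporter cells were plated and held 5 hrs at 37 C before compounds were added. After 18 hrs at 37 C, CCF4 dye was loaded for 2 hrs at RT and fluorescence measured.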

[21] = qHTS assay for small molecule antagonists of retinoid X receptor alpha signaling (AID 588546; active means well fitted inhibition curve with a large enough effect in the signal ratio, with a control signal flat, not every such curve was filed as active; the % refers to the signal ratio;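 further: cells stimulated with 9-cis-retinoic acid as agonist; on the % scale 0 is the no-effect control and ±100 the full control effect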); details: HEK293T RXRa-UAS-bla, beta-lactamase ratio, antagonist mode; measured here: W530 green channel, cytotoxicity proxy
Summary of the method: (§2)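 Beta-lactamase reporter inhibition, read as CCF4 fluorescence ratio (ex 405, em 460/530 nm) after 2 h at RT. HEK293T UAS-bla cells, 2500/well, were stimulated with 9-cis-RA at 500 or 100 nM final alongside test compound for 18 h at 37 C.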

[22] = target: Retinoic acid receptor RXR-alpha (Homo sapiens) (UniProt P19793); test: as above; details: HEK293T RXRa-UAS-bla, beta-lactamase ratio, antagonist mode
Summary of the method: as §2

[23] = qHTS assay for small molecule agonists of the antioxidant response element (ARE) signaling pathway (AID 651741; active means well fitted activation curve with a large enough effect in the signal ratio; the % refers to the signal ratio; further: % of control where 0% means no effect)
Summary of the method: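 ARE-bla HepG2 cells (beta-lactamase reporter under ARE control) were plated at 2,000 cells/well, preincubated 5 h at 37 C/5% CO2, then treated with DMSO-dissolved compounds for 16 h at 37 C; LiveBLAzer B/G FRET substrate added, fluorescence read after 2 h at room temperature.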

[24] = qHTS assay for small molecule activators of the p53 signaling pathway (AID 651743; active means well fitted activation curve with a large enough effect in the signal ratio, not every such curve was filed as active; the % refers to the signal ratio; further: series mostly up to about 92 µM; % of control where 0% means no effect); details: HCT-116 p53RE-bla, beta-lactamase FRET ratio, 16 h; activation: stronger effect = higher value
Summary of the method: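 p53RE-bla HCT-116 cells with a stably integrated beta-lactamase reporter under p53 response elements were plated, rested 5 hours at 37 C/5% CO2, then exposed to compounds in DMSO for 16 hours at 37 C. LiveBLAzer B/G FRET substrate was read after 2 hours at room temperature.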

[25] = target: Glucocorticoid receptor (Homo sapiens) (UniProt P04150); test: qHTS assay for small molecule antagonists of glucocorticoid receptor signaling (AID 588533; active means well fitted inhibition curve with a large enough effect in the signal ratio, with a control signal flat, not every such curve was filed as active; the % refers to the signal ratio)
Summary of the method: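 Antagonist-mode qHTS: compound titrations added to GRE-bla HeLa cells, then dexamethasone 2 nM final; 18 h, 37 C. CCF4 FRET fluorescence normalized to dexamethasone and DMSO; IC50 from Hill fit.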

[26] = qHTS assay for small molecule activators of the nuclear factor-kappa B (NF-kB) signaling pathway (AID 651749; active means well fitted activation curve with a large enough effect in the signal ratio; the % refers to the signal ratio; further: series mostly up to about 77 µM; % of control where 0% means no effect); details: NF-kB-bla ME-180 cells, beta-lactamase FRET ratio, 16 h; activation: stronger effect = higher value
Summary of the method: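 ME-180 cells stably carrying a beta-lactamase reporter under an NF-kB response element were exposed to compound or DMSO vehicle for 16 hr at 37C, 5% CO2. Pathway activation was read by FRET, since reporter expression disrupts FRET.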

Thyroid hormone receptor beta (Homo sapiens), sequence (P10828 whole entry, looked up): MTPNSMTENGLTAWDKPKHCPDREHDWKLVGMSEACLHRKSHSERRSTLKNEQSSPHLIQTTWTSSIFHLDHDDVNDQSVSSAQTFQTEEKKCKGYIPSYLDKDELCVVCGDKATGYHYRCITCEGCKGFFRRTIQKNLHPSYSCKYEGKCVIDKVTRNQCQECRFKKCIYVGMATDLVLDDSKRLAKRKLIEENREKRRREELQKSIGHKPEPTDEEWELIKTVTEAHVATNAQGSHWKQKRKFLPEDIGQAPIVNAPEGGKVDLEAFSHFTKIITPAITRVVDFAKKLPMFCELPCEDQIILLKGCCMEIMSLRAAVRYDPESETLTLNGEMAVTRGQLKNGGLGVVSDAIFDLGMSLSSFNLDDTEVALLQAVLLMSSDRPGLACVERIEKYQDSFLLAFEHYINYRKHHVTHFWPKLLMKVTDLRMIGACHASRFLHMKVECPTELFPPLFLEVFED
Retinoic acid receptor RXR-alpha (Homo sapiens), sequence (P19793 whole entry, looked up): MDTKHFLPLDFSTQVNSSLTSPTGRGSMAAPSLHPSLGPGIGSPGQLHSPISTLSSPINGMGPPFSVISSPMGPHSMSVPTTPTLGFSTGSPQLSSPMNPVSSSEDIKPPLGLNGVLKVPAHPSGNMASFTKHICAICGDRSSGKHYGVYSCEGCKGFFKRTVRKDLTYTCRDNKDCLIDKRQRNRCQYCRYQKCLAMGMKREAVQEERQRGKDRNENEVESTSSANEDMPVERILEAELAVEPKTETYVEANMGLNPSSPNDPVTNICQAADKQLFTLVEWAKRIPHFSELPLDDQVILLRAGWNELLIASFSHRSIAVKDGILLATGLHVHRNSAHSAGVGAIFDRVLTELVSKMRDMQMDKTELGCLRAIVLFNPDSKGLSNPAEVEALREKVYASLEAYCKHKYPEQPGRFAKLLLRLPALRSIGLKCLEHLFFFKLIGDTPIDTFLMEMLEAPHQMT
Peroxisome proliferator-activated receptor gamma (Homo sapiens), sequence (P37231 whole entry, looked up): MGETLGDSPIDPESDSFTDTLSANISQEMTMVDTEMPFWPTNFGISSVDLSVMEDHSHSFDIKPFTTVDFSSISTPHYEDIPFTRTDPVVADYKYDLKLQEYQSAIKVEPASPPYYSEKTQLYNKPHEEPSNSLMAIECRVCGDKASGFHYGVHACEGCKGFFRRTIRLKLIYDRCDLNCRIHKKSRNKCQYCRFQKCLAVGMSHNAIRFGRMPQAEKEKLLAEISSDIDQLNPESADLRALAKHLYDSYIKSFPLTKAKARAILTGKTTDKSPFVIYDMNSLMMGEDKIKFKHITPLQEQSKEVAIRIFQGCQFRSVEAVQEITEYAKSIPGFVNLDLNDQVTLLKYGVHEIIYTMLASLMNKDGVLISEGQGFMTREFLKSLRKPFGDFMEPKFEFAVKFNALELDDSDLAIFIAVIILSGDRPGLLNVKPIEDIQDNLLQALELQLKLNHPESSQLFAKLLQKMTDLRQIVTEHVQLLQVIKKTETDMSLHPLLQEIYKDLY
Vitamin D3 receptor (Homo sapiens), sequence (P11473 whole entry, looked up): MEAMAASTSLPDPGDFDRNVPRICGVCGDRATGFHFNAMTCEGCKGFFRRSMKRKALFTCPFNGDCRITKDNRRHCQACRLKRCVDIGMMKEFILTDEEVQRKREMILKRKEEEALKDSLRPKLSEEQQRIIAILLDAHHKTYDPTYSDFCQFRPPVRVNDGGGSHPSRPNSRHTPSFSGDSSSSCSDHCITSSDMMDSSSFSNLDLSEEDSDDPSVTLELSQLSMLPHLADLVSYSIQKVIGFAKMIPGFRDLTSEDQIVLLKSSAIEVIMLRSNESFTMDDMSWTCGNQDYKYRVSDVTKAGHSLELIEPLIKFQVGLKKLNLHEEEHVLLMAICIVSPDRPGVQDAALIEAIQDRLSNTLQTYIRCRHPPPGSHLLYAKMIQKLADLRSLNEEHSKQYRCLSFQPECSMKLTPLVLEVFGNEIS
Glucocorticoid receptor (Homo sapiens), sequence (P04150 whole entry, looked up): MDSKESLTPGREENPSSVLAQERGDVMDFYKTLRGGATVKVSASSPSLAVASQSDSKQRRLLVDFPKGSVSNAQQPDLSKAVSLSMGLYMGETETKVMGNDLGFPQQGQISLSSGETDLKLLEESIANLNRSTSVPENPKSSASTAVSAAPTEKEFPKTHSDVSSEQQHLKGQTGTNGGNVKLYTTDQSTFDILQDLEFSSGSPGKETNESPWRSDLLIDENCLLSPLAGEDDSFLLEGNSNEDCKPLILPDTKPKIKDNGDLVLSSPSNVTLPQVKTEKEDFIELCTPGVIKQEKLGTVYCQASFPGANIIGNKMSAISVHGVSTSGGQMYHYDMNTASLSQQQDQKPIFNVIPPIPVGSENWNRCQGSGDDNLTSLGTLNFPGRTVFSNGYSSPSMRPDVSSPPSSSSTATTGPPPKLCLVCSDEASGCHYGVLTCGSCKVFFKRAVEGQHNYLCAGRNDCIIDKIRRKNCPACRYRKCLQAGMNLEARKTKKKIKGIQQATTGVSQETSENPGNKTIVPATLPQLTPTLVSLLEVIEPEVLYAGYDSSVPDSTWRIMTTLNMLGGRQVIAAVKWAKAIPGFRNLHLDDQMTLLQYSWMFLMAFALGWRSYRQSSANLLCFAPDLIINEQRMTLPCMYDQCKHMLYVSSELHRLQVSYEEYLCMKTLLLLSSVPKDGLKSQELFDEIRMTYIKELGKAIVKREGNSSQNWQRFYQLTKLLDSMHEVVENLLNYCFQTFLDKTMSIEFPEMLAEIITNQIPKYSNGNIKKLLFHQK
Peroxisome proliferator-activated receptor alpha (Homo sapiens), sequence (Q07869 whole entry, looked up): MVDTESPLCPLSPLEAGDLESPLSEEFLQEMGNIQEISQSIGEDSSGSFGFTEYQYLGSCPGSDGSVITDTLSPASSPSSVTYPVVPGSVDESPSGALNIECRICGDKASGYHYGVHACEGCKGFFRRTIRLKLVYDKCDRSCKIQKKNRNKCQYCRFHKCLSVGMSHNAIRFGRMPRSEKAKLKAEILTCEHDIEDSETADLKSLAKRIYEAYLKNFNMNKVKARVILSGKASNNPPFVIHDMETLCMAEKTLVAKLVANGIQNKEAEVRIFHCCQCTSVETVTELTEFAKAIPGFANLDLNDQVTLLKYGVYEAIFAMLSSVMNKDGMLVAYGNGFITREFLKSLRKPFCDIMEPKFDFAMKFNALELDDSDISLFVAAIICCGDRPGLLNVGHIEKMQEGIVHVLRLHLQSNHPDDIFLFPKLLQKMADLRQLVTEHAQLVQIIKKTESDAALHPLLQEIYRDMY
Peroxisome proliferator-activated receptor delta (Homo sapiens), sequence (Q03181 whole entry, looked up): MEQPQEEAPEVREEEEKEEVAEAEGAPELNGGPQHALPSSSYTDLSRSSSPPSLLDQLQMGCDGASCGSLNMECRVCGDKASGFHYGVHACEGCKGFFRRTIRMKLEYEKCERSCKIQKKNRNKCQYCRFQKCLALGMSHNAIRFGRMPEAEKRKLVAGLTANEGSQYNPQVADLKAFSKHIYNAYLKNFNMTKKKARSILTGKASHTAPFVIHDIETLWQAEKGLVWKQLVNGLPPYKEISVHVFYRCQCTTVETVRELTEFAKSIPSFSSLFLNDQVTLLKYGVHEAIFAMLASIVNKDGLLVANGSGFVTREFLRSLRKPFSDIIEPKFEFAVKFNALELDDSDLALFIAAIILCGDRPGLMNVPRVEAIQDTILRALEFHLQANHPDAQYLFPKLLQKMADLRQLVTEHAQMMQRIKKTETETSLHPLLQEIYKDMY
Nuclear receptor subfamily 1 group I member 2 (Rattus norvegicus), sequence (Q9R1A7 whole entry, looked up): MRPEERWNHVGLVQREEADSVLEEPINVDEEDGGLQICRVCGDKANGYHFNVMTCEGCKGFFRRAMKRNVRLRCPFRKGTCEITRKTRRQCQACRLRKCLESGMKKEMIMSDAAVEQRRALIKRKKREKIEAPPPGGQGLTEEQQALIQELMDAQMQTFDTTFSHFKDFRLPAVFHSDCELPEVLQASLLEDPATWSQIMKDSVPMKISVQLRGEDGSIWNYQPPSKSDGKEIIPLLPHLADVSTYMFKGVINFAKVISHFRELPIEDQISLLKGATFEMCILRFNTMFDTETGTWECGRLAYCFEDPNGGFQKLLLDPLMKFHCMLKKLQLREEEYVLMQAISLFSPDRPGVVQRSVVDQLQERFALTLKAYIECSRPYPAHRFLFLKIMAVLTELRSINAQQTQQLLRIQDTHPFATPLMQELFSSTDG

CCc1cnc(C2=NC(C)(C(C)C)C(=O)N2)c(C(=O)O)c1 (stereo unspecified)
6.03%: max response [2]
-15.1%: max response [8]
inactive: activation [1] -7.69% | Potency [3] | Potency [4] | Potency [5] | Potency [6] | outcome [7] | Potency [9] | Potency [10] | activity change % (negative = inhibition) [11] -0.801% | activation [12] -2.09% | Potency [13] | max response [14] 16.5% | max response [15] 4.64% | max response [16] -2.79% | outcome [17]

O=C1C(Cl)=C(Cl)C(=O)c2ccccc21
inactive: activation [1] -5.64% | outcome [7] | max response [18] -10.7% | outcome [17]
active: Potency [12] 50.1 µM | Potency [19] 50.1 µM

O=C1CCCCC1
inactive: outcome [20]

COP(=O)(NC(C)=O)SC (stereo unspecified)
inactive: activation [1] -2.58% | outcome [20] | Potency [3] | Potency [4] | Potency [5] | Potency [6] | outcome [7] | Potency [9] | Potency [10] | max response [22] -12.8% | activity change % (negative = inhibition) [11] -13.5% | Potency [23] | activation [24] -0.529% | activation [12] -1.62% | max response [18] -0.657% | Potency [13] | max response [14] -8.51% | max response [15] -8.22% | Potency [19] | max response [16] -1.19% | outcome [17]
4.58%: max response [8]
-7.01%: max response [2]
3.46%: max response [21]

COc1cc(OC)nc(Sc2cccc(Cl)c2C(=O)O)n1
inactive: activation [1] 5.02% | Potency [25] | Potency [4] | Potency [5] | Potency [6] | outcome [7] | Potency [9] | Potency [10] | max response [22] -5.7% | activity change % (negative = inhibition) [11] 6.23% | Potency [23] | activation [24] -0.496% | activation [26] 0.833% | max response [18] -1.08% | Potency [13] | max response [14] -2.11% | max response [15] -8.52% | max response [16] 3.18% | outcome [17]
-16.4%: max response [8]
-2.85%: max response [21]

CC(C)(C)OOC(C)(C)CCC(C)(C)OOC(C)(C)C
-4.8%: max response [21]
inactive: Potency [25] | Potency [6] | outcome [7] | Potency [9] | Potency [10] | max response [22] -1.22% | Potency [23] | activation [24] 2.86% | max response [18] 0.675% | Potency [13] | max response [14] -14% | max response [15] 0.0033% | Potency [19] | max response [16] -1.16% | outcome [17]
-2.41%: max response [8]
